28 compounds from PubChem BioAssay AID1259343 (VanderVen Lab, College of Veterinary Medicine, Cornell …, 2017) can be followed below.

The term inhibition denotes the relative decrease from the control value, in per cent.

Structures are written as SMILES. Screen size: about 6,200 compounds; about 2,900 (47%) were called active. Cut-off read from the data, not from the text of the source: active = inhibition above about 50%; inactive = the rest. The set was probably picked from earlier hits. The list shows a part of the results.

The test in a line: Mycobacterium tuberculosis growth inhibition, primary screen (AID 1259343). Conditions: inhibition: at 10 µM, active compounds read high; outcome: 10 uM.
With `COC(=O)CCn1c(=O)c2c(nc3n(CCc4ccccc4)c(C)cn23)n(C)c1=O`, the inhibition was 2.78% (inactive). `O=C(Nc1ccc(C(F)(F)F)[nH]c1=O)c1ccccc1`: the inhibition is -22.3% (inactive). Regarding `COc1ccc2c(c1)CCc1c(-c3ccc(C(=O)NCCCSC)cc3)n[nH]c1-2`, the inhibition is 95.5% (active).

Take `CC[n+]1c(C)csc1Nc1ccc(N=Nc2ccccc2)cc1`: the inhibition was -14.7% (inactive). For the compound `COc1cccc(-c2cc(C(=O)O)nc3cc(-c4ccc(Cl)cc4)nn23)c1`, the inhibition was 59.4% (active). As for `CC1CCN(S(=O)(=O)NCCc2ccccc2F)CC1`, the inhibition was 82.6% (active).

For the compound `CC(C)C(=O)Nc1ccc(Sc2nncs2)cc1`, the inhibition is 89.1% (active). In the case of `c1ccc(Sc2c(-c3ccccc3)nc3ncccn23)cc1` it was “inactive”; in that of `CNc1cccc(-c2ccc(O)cc2)n1`, 33.6% (inactive); in that of `COc1ccc(NC(=O)c2ccc3c(c2)CCCC3)c(OC)c1`, 10.4% (inactive). In the case of `CNC(=O)COc1ccc(-c2c(C)cccc2C)cc1` it was 26.1% (inactive). In the case of `CCc1c(C)nc(-n2nc(C)cc2NC(=O)c2cc(=O)c3ccccc3o2)[nH]c1=O` it was 101% (active); in that of `COc1ccc(C(CC(=O)c2cccs2)Sc2ccccc2NC(C)=O)cc1` (stereo not drawn), 53.2% (active).

Consider `O=C(NCCNc1cccc(C(F)(F)F)n1)c1ccc(O)cc1`, for which the inhibition was 73.2% (active). In the case of `Cc1cc(Cl)ccc1NS(=O)(=O)c1ccc(F)c(F)c1F` it was 23.8% (inactive); in that of `CC(NC(=O)c1ccccc1F)c1ccc2c(c1)OCCO2` (stereo not drawn), 36.9% (inactive). In the case of `Cc1nc2ccc(I)cn2c1C=NNc1ccc2ccccc2c1`, the inhibition was 60.2% (active).

For `CN=c1scc(-c2ccccc2F)n1N=Cc1ccc(SC)cc1`, the inhibition is -1.82% (inactive).

With `CNC(=O)c1ccc2n1CCN(C(=O)OCc1ccccc1)C2C` (stereo not drawn), the inhibition is 16.2% (inactive).

In the case of `COCc1cc(C)nc(N/N=C\c2ccccc2[N+](=O)[O-])c1C#N`, the inhibition is -18.7% (inactive). Consider `O=c1c(-c2cccc(Br)c2)[n+]([O-])c2ccccc2n1O`, for which the inhibition was 5.77% (inactive).

`Cc1ccc(CCC2CCN(C(=O)Nc3cccnc3)CC2)cc1`: the inhibition is 90.4% (active).

`O=C(CCc1cccs1)N1CCOC(CCCc2ccccc2)C1` (stereo not drawn): the inhibition was 34.9% (inactive). As for `CC(OC(=O)c1cc(Cl)c(O)c(Cl)c1)c1ccc(F)cc1` (stereo not drawn), the inhibition is 45.8% (inactive).

Turning to `Nc1nnc(SCc2ccc(Br)cc2F)s1`, the inhibition was 28.8% (inactive). In the case of `CCN(CC)CCNc1nc(C23CC4CC(CC(C4)C2)C3)cs1` it was 55.4% (active); in that of `NC(=O)c1csc(CNc2ccc(F)cc2)c1`, 68.7% (active). In the case of `CC(Cc1n[nH]c(=S)o1)c1ccccc1` (stereo not drawn) it was 36.9% (inactive).
